Target: PARP11
Test: pooled miR-30 sensor sort-seq; sequence = guide strand
Conditions: shRNA
Note: reference of the scale not given here.

**Q.** TTAATCTGAGGCACACCTCTTT was tested. Which sensor-assay potency score (higher = more potent) did it give?
**A.** Its sensor-assay potency score (higher = more potent) is 0.16.

**Q.** For TTTAATTCGGTTGCGATCCATC, which sensor-assay potency score (higher = more potent) is on record?
**A.** Its sensor-assay potency score (higher = more potent) is -0.893.

**Q.** Which sensor-assay potency score (higher = more potent) does the source give for TTTTTTCTTGAGCTGAGCCTTT here?
**A.** The sensor-assay potency score (higher = more potent) was -0.428.

**Q.** Which sensor-assay potency score (higher = more potent) does the source give for TATAAATTCACATAGCTCCCGT here?
**A.** The sensor-assay potency score (higher = more potent) was 0.0491.

**Q.** For TACTTGAGTATTCACATTCTCC, which sensor-assay potency score (higher = more potent) is on record?
**A.** The sensor-assay potency score (higher = more potent) was -0.755.

**Q.** For TAAAGCTTCCTTGACCACCGAG, which sensor-assay potency score (higher = more potent) is on record?
**A.** Its sensor-assay potency score (higher = more potent) is 0.0153.

**Q.** TTGCGATCCATCGTCTTCCCAA was tested. Which sensor-assay potency score (higher = more potent) did it give?
**A.** Its sensor-assay potency score (higher = more potent) is -0.797.

**Q.** How did the sensor-assay potency score (higher = more potent) turn out when TAAGCTGATATGGTACTTGAGT was run?
**A.** Its sensor-assay potency score (higher = more potent) is -0.461.

**Q.** How did the sensor-assay potency score (higher = more potent) turn out when TTGAGTATTCACATTCTCCCAG was run?
**A.** Its sensor-assay potency score (higher = more potent) is -0.0297.

Target: PATL1
Test: as above
Conditions: shRNA

**Q.** TTTCGGATACACATGATCTGTA was tested. Which sensor-assay potency score (higher = more potent) did it give?
**A.** The sensor-assay potency score (higher = more potent) was -0.0955.

**Q.** For TTTGTGCTTTCTGTCATCCATT, which sensor-assay potency score (higher = more potent) is on record?
**A.** The sensor-assay potency score (higher = more potent) was -0.905.

**Q.** TTTCTCAATTATAACAAGGGTT was tested. Which sensor-assay potency score (higher = more potent) did it give?
**A.** Its sensor-assay potency score (higher = more potent) is -0.533.

**Q.** How did the sensor-assay potency score (higher = more potent) turn out when TTTTTCTCCTCTTGTCTCGAAC was run?
**A.** The sensor-assay potency score (higher = more potent) was -1.11.

**Q.** For TTGAGGTAGGTTCATTAGCTGT, which sensor-assay potency score (higher = more potent) is on record?
**A.** The sensor-assay potency score (higher = more potent) was -1.61.

**Q.** For TAGCAGGGTCTGAACTCTGTAG, which sensor-assay potency score (higher = more potent) is on record?
**A.** Its sensor-assay potency score (higher = more potent) is -0.715.

**Q.** With TATTCTGTTGCTGTCTCTGATG as the sequence, how does the sensor-assay potency score (higher = more potent) read?
**A.** The sensor-assay potency score (higher = more potent) was -1.31.

**Q.** TGTCACAACAGCATCAATCATT was tested. Which sensor-assay potency score (higher = more potent) did it give?
**A.** Its sensor-assay potency score (higher = more potent) is -0.773.

**Q.** How did the sensor-assay potency score (higher = more potent) turn out when TTTGTGTTGATTCTGTAGCAGG was run?
**A.** The sensor-assay potency score (higher = more potent) was -0.627.

**Q.** How did the sensor-assay potency score (higher = more potent) turn out when TTATTCACACTAGAAACGGTAA was run?
**A.** The sensor-assay potency score (higher = more potent) was -0.529.

**Q.** For TTTTCGGATACACATGATCTGT, which sensor-assay potency score (higher = more potent) is on record?
**A.** Its sensor-assay potency score (higher = more potent) is -1.26.

**Q.** How did the sensor-assay potency score (higher = more potent) turn out when TGATCTTGATGACTGCTCCGGT was run?
**A.** Its sensor-assay potency score (higher = more potent) is 0.466.

Target: PCDH11X
Test: as above
Conditions: shRNA

**Q.** For TGTATCAGTAACACTCACTTGC, which sensor-assay potency score (higher = more potent) is on record?
**A.** Its sensor-assay potency score (higher = more potent) is 0.683.

**Q.** Which sensor-assay potency score (higher = more potent) does the source give for TTTACTTTCATCACGTAGGTAT here?
**A.** Its sensor-assay potency score (higher = more potent) is 0.803.

**Q.** Which sensor-assay potency score (higher = more potent) does the source give for TTGTAGGACTACATACATCATA here?
**A.** The sensor-assay potency score (higher = more potent) was -0.797.

**Q.** TTGATCTTAGCATTAGGCCCAC was tested. Which sensor-assay potency score (higher = more potent) did it give?
**A.** The sensor-assay potency score (higher = more potent) was -0.682.

**Q.** With TTGAACTGCATAGCAGTTGTCA as the sequence, how does the sensor-assay potency score (higher = more potent) read?
**A.** Its sensor-assay potency score (higher = more potent) is -0.535.

**Q.** How did the sensor-assay potency score (higher = more potent) turn out when TAACTACTTTGATTGAACGTAT was run?
**A.** The sensor-assay potency score (higher = more potent) was -0.315.

**Q.** Which sensor-assay potency score (higher = more potent) does the source give for TTCAGTGCTTTTGCGCACCAGT here?
**A.** The sensor-assay potency score (higher = more potent) was -0.711.

**Q.** How did the sensor-assay potency score (higher = more potent) turn out when TTAAGCAGCAAGTTCTTAGGGG was run?
**A.** Its sensor-assay potency score (higher = more potent) is 0.683.

**Q.** For AATAGTGACAAAATTAAGCAGC, which sensor-assay potency score (higher = more potent) is on record?
**A.** The sensor-assay potency score (higher = more potent) was -0.804.

**Q.** For TTTTCTGGCATTTCTTCTCGGA, which sensor-assay potency score (higher = more potent) is on record?
**A.** Its sensor-assay potency score (higher = more potent) is -0.435.

**Q.** With ATCAGTAACACTCACTTGCAAA as the sequence, how does the sensor-assay potency score (higher = more potent) read?
**A.** Its sensor-assay potency score (higher = more potent) is -1.63.

Target: PCDHA4
Test: as above
Conditions: shRNA

**Q.** TATCGTTGTTGTCTTCTACTTC was tested. Which sensor-assay potency score (higher = more potent) did it give?
**A.** Its sensor-assay potency score (higher = more potent) is 0.366.

**Q.** For TCTACTTCCACAATAACTCTAC, which sensor-assay potency score (higher = more potent) is on record?
**A.** Its sensor-assay potency score (higher = more potent) is 0.0889.

**Q.** Which sensor-assay potency score (higher = more potent) does the source give for TTTTCTAGTAATCTCACCTTAT here?
**A.** Its sensor-assay potency score (higher = more potent) is -0.448.

**Q.** Which sensor-assay potency score (higher = more potent) does the source give for TTCTACTTCCACAATAACTCTA here?
**A.** Its sensor-assay potency score (higher = more potent) is 0.0225.

**Q.** How did the sensor-assay potency score (higher = more potent) turn out when TTCAAAGTCAATATATCCCTTT was run?
**A.** The sensor-assay potency score (higher = more potent) was 0.476.

**Q.** TTGTGTTGCTGGGAACACCGGC was tested. Which sensor-assay potency score (higher = more potent) did it give?
**A.** Its sensor-assay potency score (higher = more potent) is -0.469.

**Q.** With ATGTCTTTGTCGGACACGCTGA as the sequence, how does the sensor-assay potency score (higher = more potent) read?
**A.** The sensor-assay potency score (higher = more potent) was -1.17.

**Q.** How did the sensor-assay potency score (higher = more potent) turn out when TCTCTGTCTAAAGATTTCCGTA was run?
**A.** Its sensor-assay potency score (higher = more potent) is -0.816.
